From PubChem BioAssay AID488847 (NMMLSC, 2010) come the findings set out here.

Screen size: about 330,000 compounds; about 1,900 (0.58%) were called active. This excerpt belongs to a sample that is enriched for actives. Unmarked numbers belong to inactive results.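 Rule for the calls: active = inhibition of aptamer binding above 40%, roughly 3 SD of noise, on plates passing a quality check; inactive = the rest.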

In the experiment the target is Beta-adrenergic receptor kinase 1 (Homo sapiens) (UniProt P25098). Kind of experiment: compounds blocking aptamer binding on GRK2 – biochemical, human GRK2, bead flow cytometry, HTS, primary screen (AID 488847).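 Note: median bead fluorescence of bound FAM aptamer so fluorescent compounds give negative values.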 The settings on record: FAM-aptamer displacement from GRK2, at 10 µM, active compounds read high. In general terms: In flow cytometry, cells or beads pass a laser one at a time.
Beta-adrenergic receptor kinase 1 (Homo sapiens), sequence (P25098 whole entry, looked up): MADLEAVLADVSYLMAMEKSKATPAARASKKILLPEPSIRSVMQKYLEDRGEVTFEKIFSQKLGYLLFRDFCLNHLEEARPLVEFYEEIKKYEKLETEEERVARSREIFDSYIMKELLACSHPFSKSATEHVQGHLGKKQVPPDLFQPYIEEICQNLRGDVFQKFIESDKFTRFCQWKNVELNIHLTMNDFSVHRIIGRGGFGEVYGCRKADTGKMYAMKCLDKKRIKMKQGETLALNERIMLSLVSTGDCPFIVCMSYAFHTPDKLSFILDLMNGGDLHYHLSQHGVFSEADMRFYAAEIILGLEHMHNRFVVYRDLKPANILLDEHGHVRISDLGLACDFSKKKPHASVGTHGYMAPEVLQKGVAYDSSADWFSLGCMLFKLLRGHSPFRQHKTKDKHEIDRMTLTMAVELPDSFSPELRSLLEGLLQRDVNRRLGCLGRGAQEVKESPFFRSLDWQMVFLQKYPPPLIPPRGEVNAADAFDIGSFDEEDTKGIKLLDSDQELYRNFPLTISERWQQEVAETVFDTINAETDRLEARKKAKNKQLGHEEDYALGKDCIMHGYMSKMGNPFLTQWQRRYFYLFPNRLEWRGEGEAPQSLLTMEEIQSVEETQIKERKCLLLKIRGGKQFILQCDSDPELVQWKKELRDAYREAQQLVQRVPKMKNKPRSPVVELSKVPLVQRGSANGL
Consider `c1ccc(Cc2cc[n+](Cc3ccccc3)cc2)cc1`, for which the inhibition of aptamer binding was 0%.
`CCCCN(CC)C(=O)c1ccc2c(c1)OCO2`: the inhibition of aptamer binding is 3%.
To `O=C(CSc1nc2ccccc2c(=O)n1Cc1ccc(F)cc1)NCC1CCCO1` (centres undefined) belongs 0%.
Take `O=C(NCCCN1CCCCCC1)c1ccc(N2CCCC2=O)cc1`: the inhibition of aptamer binding was 43% (active).
Take `CC[C@@H](C)[C@@H]1CN([C@@H](C)CN2CCC[C@H]2CN2C(N)=NC[C@H]2C(C)C)C(=N)N1CCc1ccc(Cl)c(Cl)c1`: the inhibition of aptamer binding was 0%.
As for `CCOC(=O)c1ccc(N/C(=N/S(=O)(=O)c2ccccc2)c2ccccc2)cc1`, the inhibition of aptamer binding is 0%.
Regarding `CCOCCCNC(=O)c1ccc(CS(=O)(=O)c2cccc(C(F)(F)F)c2)o1`, the inhibition of aptamer binding is 48% (active).
`CN(C)S(=O)(=O)c1cccc(C(=O)OCC(=O)N2CCCC2=O)c1`: the inhibition of aptamer binding was 0%.
For `O=C(C1CCC1)N1CCc2cc(S(=O)(=O)NCc3cccnc3)ccc21`, the inhibition of aptamer binding was 0%.
In the case of `COc1ccc(OC)c(CNC(=O)Cn2nc(C)c3c(C)n(-c4ccc(C)cc4)nc3c2=O)c1`, the inhibition of aptamer binding was 0%.
In the case of `CCSc1nc(O)c(C(c2cccc(OC)c2)c2c(O)nc(SCC)[nH]c2=O)c(=O)[nH]1`, the inhibition of aptamer binding is 9%.
Regarding `CCOC(=O)c1cccc(NC(=O)c2ccc(F)cc2F)c1`, the inhibition of aptamer binding was 3%.
In the case of `Cc1ccc(C(CNC(=O)Nc2cccc(C)c2)N2CCN(C)CC2)cc1` (centres undefined), the inhibition of aptamer binding was 53% (active).
The figure for `O=C1CSC(=O)N1CCOCCN1C(=O)CSC1=O` is 3%.
On to `S=c1nc2ccccc2c2nc(-c3cccnc3)[nH]n12`, for which the inhibition of aptamer binding is 0%.
In the case of `O=C(c1ccc(Cl)cc1)c1ccc(OCC(O)CN2CCCCC2)cc1` (centres undefined), the inhibition of aptamer binding was 43% (active).
Take `Cc1ccc(S(=O)(=O)N2CCCC(C(=O)N3CCN(C)CC3)C2)cc1` (centres undefined): the inhibition of aptamer binding was 4%.
With `COc1cc(NC(=O)c2[nH]cnc2C(N)=O)cc(C(=O)Nc2cccc(C(F)(F)F)c2)c1`, the inhibition of aptamer binding is 0%.
As for `Cc1noc(C)c1COc1ccccc1C(=O)N(C)CC(=O)Nc1cccc(F)c1`, the inhibition of aptamer binding was 1%.
To `CCN1/C(=C\c2ccc3ccccc3[n+]2CC)Sc2cc(C)ccc21` belongs 96% (active); to `CC1CCCCC1NC(=O)c1cc(=O)[nH]c2ccccc12` (centres undefined), 0%; to `Fc1ccc(CNc2nc3ccccc3n3nnnc23)cc1`, 2%.
As to `CCOC(=O)c1cc(-c2nnc(-c3cc(OC)c(OC)c(OC)c3)o2)c(C)nc1C`, the inhibition of aptamer binding was 1%.
The figure for `Cc1ccc(C(CNC(=O)Nc2ccccc2)N2CCN(C)CC2)cc1` (centres undefined) is 0%.
The figure for `Cn1c(=O)c2c(nc(N3CCOCC3)n2CCNC2=NCCC2)n(C)c1=O` is 83% (active); for `O=C(/C=C/c1ccc(N2CCOCC2)cc1)c1ccccc1` it is 0%; for `CC(=O)c1ccc(N2CCN(C(=O)CCc3ccccc3)CC2)cc1` it is 0%.
As to `Cc1cccc(N2C(=O)c3ccc(C(=O)Nc4cccc(C(=O)O)c4)cc3C2=O)c1`, the inhibition of aptamer binding is 0%.
As for `COc1cccc(C2SCC(=O)N2c2cccc(C)c2)c1OC` (centres undefined), the inhibition of aptamer binding was 2%.
Turning to `Cc1cccc(N(C(=O)c2sc(C)nc2C)C(C(=O)NCC2CCCO2)c2ccccc2)c1` (centres undefined), the inhibition of aptamer binding is 1%.
For the compound `CCCCN(C(=O)c1ccc(C)o1)c1c(N)n(CCCC)c(=O)[nH]c1=O`, the inhibition of aptamer binding was 0%.
Regarding `CN(C(=O)CC(NC(=O)c1ccccc1)(c1ccccc1)c1ccccc1)c1ccccc1`, the inhibition of aptamer binding is 1%.
With `CCN1C(=O)[C@H]2[C@@H](c3ccc(-c4ccc(OC)cc4)cc3)N[C@@](Cc3ccccc3)(C(=O)OC)[C@H]2C1=O`, the inhibition of aptamer binding is 43% (active).
Turning to `O=C(CCS(=O)(=O)c1ccc(Br)cc1)NCCc1ccc(Cl)cc1`, the inhibition of aptamer binding was 49% (active).
To `C=CCSc1nc2c(c(=O)[nH]1)C(C(C)C)C(C#N)=C(N)O2` (centres undefined) belongs 2%; to `CCOC(=O)N1CCN(C(=O)c2ccc(CN(c3ccc(C)c(C)c3)S(C)(=O)=O)cc2)CC1`, 3%.
Turning to `Cc1nn(CC(=O)NCc2ccccn2)c(C)c1[N+](=O)[O-]`, the inhibition of aptamer binding was 1%.
Regarding `COc1ccc(C(=O)NCCNc2ccc([N+](=O)[O-])cn2)cc1`, the inhibition of aptamer binding was 45% (active).
As to `COc1ccc(Nc2ncnc3sc(C)cc23)cc1`, the inhibition of aptamer binding is 0%.
`CN1CCN(c2nc3c(c(=O)[nH]c(=O)n3C)n2Cc2cccc3ccccc23)CC1`: the inhibition of aptamer binding was 0%.
To `OC(COc1ccc2c(c1)CCC2)CN1CCN(c2cccc(Cl)c2)CC1` (centres undefined) belongs 0%; to `Cn1c(=O)[nH]c(=O)c2c1nc(N1CCN(CCO)CC1)n2CCSc1nc2ccccc2s1`, 0%.
Regarding `COc1cccc(OC)c1C(=O)Nc1ccc2c(c1)n(C)c(=O)n2C`, the inhibition of aptamer binding was 1%.
As for `O=C(N/C(=C/c1ccc(Cl)cc1)C(=O)N1CCCCC1)c1ccco1`, the inhibition of aptamer binding was 0%.
To `Cc1ccc(C)c(S(=O)(=O)N2CCN(c3ncnc4sccc34)CC2)c1` belongs 2%; to `CCOc1cc2[nH]c(=S)n(Cc3ccc(C(=O)N4CCN(C)CC4)cc3)c(=O)c2cc1OCC`, 0%; to `CCNc1nc(NC(C)C)nc(OCCOC(=O)c2ccccc2)n1`, 0%.
The figure for `CCOc1ccc(-n2c(SCC(=O)OC)nc3sc4c(c3c2=O)CCN(C)C4)cc1` is 1%; for `Cc1ccc(C(C)NC(=O)Cn2nc(C)c([N+](=O)[O-])c2C)cc1` (centres undefined) it is 2%; for `CCCCn1nc(C(=O)OCC(=O)Nc2sccc2C(N)=O)c2ccccc2c1=O` it is 84% (active).
Consider `O=C(N/N=C/C=C/c1ccco1)c1cccs1`, for which the inhibition of aptamer binding was 7%.
Consider `COC(=O)c1c(C)[nH]c(C)c1-c1ccc([N+](=O)[O-])cc1`, for which the inhibition of aptamer binding is 0%.
To `Cc1cc2cc(CNC(=O)c3cccs3)ccc2[nH]1` belongs 44% (active); to `CCOC(=O)c1ccc(NC(=O)c2c(NCc3ccccc3)[nH]c(=O)[nH]c2=O)cc1`, 5%; to `CCOC(=O)c1c(C)[nH]c(C)c1S(=O)(=O)NCCCc1ccco1`, 0%.
To `CC1=CC(C)(C)NC(=S)N1NC(=O)c1ccccc1Cl` belongs 1%; to `COc1cccc(/C=C(/CC(=O)Nc2ccc(N3CCOCC3)cc2)c2nc3ccccc3s2)c1`, 0%; to `Cc1ccc(CN2C(=O)N/C(=C/c3cc(C)n(-c4ccccn4)c3C)C2=O)cc1`, 1%.
In the case of `C=CCOc1ccc(/C=C2\SC(=S)N(CCC(=O)O)C2=O)cc1`, the inhibition of aptamer binding is 0%.
